# The list is not random: actives were taken first. Their share in the collection is about 1.5%.
# TcdB GH inh – TcdB glycohydrolase inhibition; P18177; TcdB glycohydrolase enzymatic assay, plate reader; inhibition, % at 9.99 µM; hit rate 0.24% among 350,000; AID 652162; in the data active means inhibition above about 10%
# Vc quorum ag – inducers of Vibrio cholerae quorum light production without autoinducers. hit rate 0.16% among 350,000. AID 588436. V. cholerae BH1578 lux reporter, luminescence, 6 h. activation, % at 18.7 µM; in the data active means activation mostly above about 9.7%, no sharp cut-off
# PrPC surface inh – cell surface PrPC inhibition, primary TR-FRET screen; hit rate 0.43% among 370,000; AID 720596; inhibition, % at 13.8 µM; TR-FRET read-out; P04156; in the data active means inhibition above about 24%; further: 0% = median of the test wells and 100% = reference compound wells
# PriA SSB inh – blocks PriA binding to SSB C-terminal tail | AlphaScreen SSBct-PriA binding, biotinylated peptide | inhibition, % at 33 µM | hit rate 0.6% among 430,000 | AID 1272365; in the data active means inhibition mostly above about 37%, no sharp cut-off; inactive means mostly below about 20%;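 further: plate controls were negative control peptide for no effect and reference peptide for full effect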
# DUSP3 inh – DUSP3 (human) phosphatase inhibition. P51452. recombinant VHR phosphatase, pNPP absorbance. inhibition, % at 13.3 µM. hit rate 0.52% among 290,000. AID 1654; in the data active means inhibition above about 50%
# Target sequence (P51452 whole entry, looked up): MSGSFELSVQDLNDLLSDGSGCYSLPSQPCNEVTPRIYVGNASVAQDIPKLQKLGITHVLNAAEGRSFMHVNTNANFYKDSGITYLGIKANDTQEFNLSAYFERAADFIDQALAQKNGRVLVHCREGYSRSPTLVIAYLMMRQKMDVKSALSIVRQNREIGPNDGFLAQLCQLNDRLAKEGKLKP
# CCHF vOTU inh – blocks the CCHF virus ovarian tumor domain protease. inhibition, % at 11.5 µM. hit rate 0.55% among 370,000. CCHFV vOTU protease, Pep-AMC fluorescence. AID 651958; in the data active means inhibition above about 30%; further: 0% = vehicle wells with enzyme and 100% = no enzyme wells
# PrPC confirm – confirmation of inhibitors of cell surface human prion protein; cell surface PrPC level, TR-FRET; shares compounds with PrPC surface inh; inhibition, % at 13.8 µM; hit rate 65% among 1,500; in the data active means inhibition above about 25%
# LD9 cytotox – counter-screen for PrPc inhibitors: cytotoxicity in LD9 cells. shares compounds with PrPC surface inh. hit rate 29% among 1,500. luminescence viability. AID 743201. inhibition, % at 13.8 µM; in the data active means inhibition above about 9.5%
# Starred values were filed as active, the others as inactive; i = inactive; x = no result given.
SMILES,TcdB GH inh,Vc quorum ag,PrPC surface inh,PriA SSB inh,DUSP3 inh,CCHF vOTU inh,PrPC confirm,LD9 cytotox
NC(=O)C1=C[C@@H](c2coc3ccccc3c2=O)C[C@@H](OCc2ccc(CO)cc2)O1,0,0,40*,-11,7,1,31*,1
CCCCCCCCN1C(=O)[C@@H](CC(=O)N2CCN(C(=O)C3CC3)CC2)C[C@@]2(C(=O)OC)C1=C[C@H](C(C)C)O[C@@H]2C1CC1,x,x,-3,x,x,26,x,x
CCc1ccc(NC(=O)C2CCCN(S(=O)(=O)c3ccc4c(c3)CCCN4C(C)=O)C2)cc1 (centres undefined),-1,-2,25*,1,-6,-11,37*,9
NNC(=O)C(=O)Nc1ccc(O)cc1,10,-1,31*,-11,-30,-14,-3,-6
CCOc1ccc(C(=O)Nc2cnn(Cc3ccc(Cl)c(Cl)c3)c2)cc1,1,0,27*,-5,27,-5,23,-4
CN(C)CCCNc1oc(-c2ccccc2)nc1C#N,x,-6,-5,2,25,-33,x,x
NC(=O)c1ccc2c(=O)c(O)c(-c3cc(Cl)c(N)c(Cl)c3)[nH]c2c1,13*,i,29*,-16,9,-20,4,0
O=C(CSc1ncnc2c1cnn2-c1ccc(F)cc1)NC[C@H]1CCCO1,x,x,x,-10,x,x,x,x
O=C(Nc1ccc2c(c1)OCO2)c1ccc2sc([C@@H]3O[C@H](CO)[C@@H](O)[C@H]3O)nc2c1,1,0,25*,x,x,14,21,5
O=C(NCc1ccco1)c1cccc(-c2nnc(-c3ccccc3)o2)c1,x,i,26*,-6,15,8,15,4
CC1(C(=O)NCc2cccc(C(F)(F)F)c2)CCN1Cc1cc2ccccc2o1 (centres undefined),1,3,9,x,x,25,x,x
Cc1ccc(NC(=O)CN(C)Cc2cccs2)cc1Cl,2,0,4,-30,10,13,x,x
CC1(C)Cc2c(sc(NC(=O)c3ccc(C(=O)c4ccccc4)cc3)c2C(N)=O)C(C)(C)N1,0,i,36*,7,14,7,-15,19*
OC[C@@H]1CN(Cc2ccc(Cl)cc2)C[C@H](n2cnc3c(NC4CCC4)ncnc32)O1,-1,i,26*,x,x,-1,23,-6
C[C@H]1CCC/C=C/[C@@H]2C[C@H](O)C[C@H]2[C@H](O)/C=C/C(=O)O1,0,0,95*,x,x,5,95*,4
Cc1cc(Br)cn2c(Cc3cccc(Cl)c3)c(-c3ccco3)nc12,0,x,37*,x,x,4,56*,-1
Cc1cc(C)n2c(-c3ccccc3Cl)nnc2n1,x,0,25*,10,-8,-22,5,2
CC(=NNc1nc2ccccc2o1)c1cc2ccccc2cn1,0,i,27*,41*,x,6,32*,49*
COC(=O)C1=C(C)N(Cc2ccccc2)C(=NCCc2c[nH]c3ccccc23)N[C@H]1c1cccc(F)c1,2,i,-17,18,x,1,x,x
Cc1ccc(S(=O)(=O)Nc2ccccc2N(C)S(=O)(=O)c2ccc(C)cc2)cc1,1,1,26*,-3,x,4,18,9.7*
Cc1cc(C(=O)Nc2ccccc2Cl)c2ccccc2n1,1,0,2,0,-11,-1,x,x
CCN1CCN(S(=O)(=O)CCNC(=O)Cc2cccs2)CC1,x,x,x,-21,x,x,x,x
CCc1c(C)nc2c(Br)cccc2c1SCCC#N,2,0,64*,-22,2,11,90*,-5
CCCNC(=O)c1ccc2c(=O)c(O)c(-c3ccc(Cl)c([N+](=O)[O-])c3)[nH]c2c1,1,1,-11,-23,30,8,x,x
C=C1CC2(CC(c3ccccc3)OC(c3ccccc3)C2)OC1=O (centres undefined),-10,i,49*,-3,x,23,9,70*
CCc1nc2c(OCCC3CCCCC3)cccn2c1N(C)C(=O)c1cccs1,-2,-1,27*,x,x,16,17,-12

# High-throughput results deposited in PubChem BioAssay by several laboratories.
